Assay outcomes as filed in PubChem.
This is a sample that favours compounds with a hit; in the whole collection about 1.7% have one here.
GLP-1R agonist = GLP-1 receptor (human) agonism; P43220; HEK293 GLP-1R CRE-luciferase, luminescence, 4-6 h; cells express a hypersensitive GLP-1R form; Potency, µM (highest dose often 45.6 µM), inactives show at the top dose activation, actives largely listed as activators; 0.007% of 380,000 active; also: % of control where 0% means no effect
GLP1R cytotox = cytotoxicity in counter-screen for GLP-1R inverse agonists; HEK293 cAMP-luciferase reporter cells, luminescence, 24 h; Potency, µM (doses to about 38.3 µM), for the others: at the highest dose activity change, negative = inhibition, most hits filed as inhibitors; 0.13% of 410,000 active;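 also: loss of luciferase light is scored as toxicity; % is scaled to controls: 0 for no effect and ±100 for the full control effect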
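Here, cytotoxicity is scored as loss of luminescence. The MLSMR collection was tested on cells seeded in medium containing 10% Nu serum, with a 24 hr compound exposure preceded by 12 hours of culture.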
PTHR1 ag = PTHR1 (human) receptor agonism; AID 743266; 0.075% of 410,000 active; Potency, µM (titrated, usually from 115 µM), without a hit: at the top dose activation, usual class: activators; Q03431; HEK293 GP2 PTHR1 cells, GloSensor cAMP luminescence, 1 h; also: nearly all actives have a fitted effect of over 55% in size
Target sequence (Q03431 whole entry, looked up): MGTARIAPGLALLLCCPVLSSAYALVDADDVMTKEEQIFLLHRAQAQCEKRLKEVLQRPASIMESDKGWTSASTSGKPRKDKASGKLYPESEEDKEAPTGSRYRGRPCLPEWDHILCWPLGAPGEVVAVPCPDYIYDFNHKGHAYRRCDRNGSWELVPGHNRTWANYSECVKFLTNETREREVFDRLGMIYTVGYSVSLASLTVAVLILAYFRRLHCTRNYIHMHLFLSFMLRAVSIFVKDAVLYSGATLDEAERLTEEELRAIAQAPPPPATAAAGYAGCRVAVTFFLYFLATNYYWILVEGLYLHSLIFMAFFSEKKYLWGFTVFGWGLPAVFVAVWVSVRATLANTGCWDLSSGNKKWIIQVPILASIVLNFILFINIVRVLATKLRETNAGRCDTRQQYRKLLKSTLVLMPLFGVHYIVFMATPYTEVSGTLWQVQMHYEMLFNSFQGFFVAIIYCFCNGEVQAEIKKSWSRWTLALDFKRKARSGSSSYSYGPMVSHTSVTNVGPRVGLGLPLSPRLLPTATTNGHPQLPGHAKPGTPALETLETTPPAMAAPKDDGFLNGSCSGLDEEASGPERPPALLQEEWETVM
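HEK-293-derived GP2 cells expressing PTHR1 and a GloSensor cAMP reporter, 3,000/well, plated overnight, given luciferin plus IBMX (each 0.5 mM as added) for 1 h at 37 °C, then compound for 1 h at 37 °C. Luminescence was read after 15 min at room temperature.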
GLP-1R inv ag = acts as inverse agonist at human GLP-1 receptor; P43220; HEK293 GLP-1R CRE-luciferase, luminescence, 24 h; GLP-1R form is constitutively active; Potency, µM (series often up to 38.3 µM), for the others: at the top dose activity change, negative = inhibition, actives largely listed as inhibitors; 1.6% of 410,000 active; also: % is scaled to controls: 0 for no effect and ±100 for the full control effect; nearly all actives have a fitted effect of over 55% in size
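Inverse agonism was detected as reduced cAMP-driven luciferase luminescence after 24 h compound treatment. The cells were HEK293 clones expressing constitutively active human GLP-1R with the reporter. Reporter-only and GPR119 cell lines served as counterscreen controls.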
Active calls of the source: *; i = inactive; ? = inconclusive; . = not tested or not shown; [ ] = another dose, or the depositor's remark. Calls follow the shape of the dose curve; as a rule, active = well fitted curve in the direction sought with a large enough effect; inconclusive = small, poorly fitted or top-dose-only effect, or another doubt; inactive = no such curve, though single readings can be large; an effect the other way counts as inactive or inconclusive. Potency is read from the fitted curve at half-maximal effect.

SMILES	GLP-1R agonist	GLP1R cytotox	PTHR1 ag	GLP-1R inv ag
O=C(Nc1ccc(F)cc1)c1ccccc1Oc1ccc(C(F)(F)F)cc1[N+](=O)[O-]	-12%	?	-35%	10µM*
CCc1ccc(C2c3c(-c4cc(C)ccc4O)n[nH]c3C(=O)N2CCO)cc1 (centres undefined)	.	-2%	i	-4%
CCC(=O)N(Cc1cc2cc(C)c(C)cc2[nH]c1=O)C1CCCCC1	-3%	-29%	-63%[57.5 µM]	10µM*
Cc1ccc(OCc2cc(C(=O)N3CCC(C(O)C(C)C)CC3)no2)cc1C (centres undefined)	9%	-15%	-19%	11µM*
OCCNc1nc(Nc2ccccc2)nc(Nc2ccccc2)n1	20%	3%	i	?
COC(=O)c1ccc(C2c3[nH]c4ccccc4c3C[C@H]3C(=O)N(C4CCN(Cc5ccccc5)CC4)CC(=O)N23)cc1 (some centres undefined)	-1%	-13%	?	10µM*
Cc1cc(OCCn2cc(C(=O)c3cccs3)c3ccccc32)ccc1Cl	.	4%	i	?
COc1cc(/C=N/NC(=O)CC2(C)OCCCO2)ccc1OCc1ccc(Cl)cc1Cl	16%	-3%	-18%	?
Cc1ccc(/C=C/C(=O)Nc2ccc([N+](=O)[O-])cc2)o1	-7%	-4%	i	77%
Cc1ccc(Nc2c(-c3ccc(C)cc3)nc3c(C)cccn23)cc1	.	-16%	-4%	10µM*
NC(N)=N/N=C/c1cccc(Cl)c1Cl	0%	?	-8%	10µM*
Oc1ccccc1Nc1nc(NCc2ccccc2)c2ccccc2n1	-1%	?	-33%	?
COc1ccc(CCN(C(=O)C(F)(F)F)C(C(=O)NC2CCCCC2)c2cccs2)cc1 (centres undefined)	5%	-4%	i	6.3µM*
O=C(NCC(c1cccs1)N1CCOCC1)c1cn(-c2ccccc2)nc1-c1ccccc1 (centres undefined)	3%	-9%	i	10µM*
CCCCCCNC(=O)c1cccc(-c2ccc(C)c3ccccc23)n1	9%	0%	-3%	11µM*
O=C(Nc1ncccc1O)c1cc2ccccc2o1	-26%	?	-38%	11µM*
CCOC(=O)c1cccc(NC(=O)C2CCN(S(=O)(=O)c3cn(C)cn3)CC2)c1	.	-11%	i	6%
Cc1ccnc(OC(C(=O)O)C(OCc2ccccc2)(c2ccccc2)c2ccc(C(F)(F)F)cc2)n1 (centres undefined)	-2%	15%	-31%	10µM*
COc1cccc(C(=O)Nc2ccc(S(=O)(=O)N(Cc3ccccc3)c3ccccc3)cc2)c1	.	-1%	-14%	?
O=C(Nc1ccc(Cl)c(S(=O)(=O)N2CCOCC2)c1)c1ccc2c(c1)OCCO2	2%	-20%	-32%	-28%
COc1ccc(CNC(=O)CCC2N=C3c4ccccc4N=C(SCc4ccc(F)cc4)N3C2=O)cc1 (centres undefined)	.	1%	-11%	?
CC1(C)CCC[C@]2(C)C(CS(=O)c3ccccc3)=C(C=O)CC[C@@H]12 (some centres undefined)	10%	-13%	-19%	2.8µM*
CCOC(=O)c1sc(=S)n(Cc2ccccc2)c1C	16%	-14%	i	8.9µM*
CC(C)C(=O)NC(=S)Nc1ccc(S(=O)(=O)NC2CCCCC2)cc1	4%	1%	-23%	10µM*
COC(=O)c1cn(CC(=O)N2C(C)CCCC2C)c2ccccc12 (centres undefined)	-11%	9%	-9%[57.5 µM]	?
SMILES	GLP-1R agonist	GLP1R cytotox	PTHR1 ag	GLP-1R inv ag
OC(CNc1ccnc2cc(Cl)ccc12)CNC1CCCCC1 (centres undefined)	-12%	5µM*	i	?
S=c1[nH]cnc2sc(-c3ccccc3)cc12	1%	5.6µM*	-19%	-6%
COC(=O)c1ccc(N2C(=O)CC(SCC(=O)Nc3ccc(OC)cc3)C2=O)cc1 (centres undefined)	0%	0%	i	11%
O=C(NC(=S)N1CCN(c2nc(-c3ccccc3)cs2)CC1)c1cccnc1	-35%	-15%	-25%	8.9µM*
Cc1c(C(=O)N(Cc2cccc(F)c2)C2CCS(=O)(=O)C2)oc2cc(Br)ccc12 (centres undefined)	.	1%	-13%	?
COC(=O)c1scc(-c2ccc(C)cc2)c1S(=O)(=O)Nc1cccc(Cl)c1C	.	0%	i	10µM*
Cc1cc(C(=O)CSc2nc(N)cc(=O)[nH]2)c(C)n1CC1CCCO1 (centres undefined)	12%	0%	-23%	9%
Cc1ccc(C)n1-n1cnc2sc3c(c2c1=O)CCCCC3	3%	78%	9%[57.5 µM]	?
O=S(=O)(O)OCC1OC(COS(=O)(=O)O)(C2(OS(=O)(=O)O)OC(CO)C(OS(=O)(=O)O)C(OS(=O)(=O)O)C2OS(=O)(=O)O)C(OS(=O)(=O)O)C1OS(=O)(=O)O (centres undefined)	15%	.	.	.
COc1ccc(OC)c(CNS(=O)(=O)c2ccc3c(c2)CCCN3C(C)=O)c1	.	1%	-6%	-6%
CCCCCCCCCCCCCCCCCCOP(=O)([O-])OC1CC[N+](C)(C)CC1	0%[24.2 µM]	.	.	.
O=C(Nc1ccc(F)cc1)Nc1ccc(S(=O)(=O)N2CCCC2)cc1	-1%	-24%	-38%	8.9µM*
Cc1ccc(NC2=Nc3ccccc3N3C2=Nc2c(c(C)nn2-c2ccccc2)C3c2ccc(O)c(O)c2)cc1 (centres undefined)	-21%	124%	-7%[57.5 µM]	11µM*
Cn1c(C(=O)N2CCN(c3nc4ccccc4s3)CC2)cc2sccc21	-12%	3%	i	0%
O=C(C1CCN(S(=O)(=O)Cc2ccccc2)CC1)N1CCN(c2ccccc2)CC1	.	-1%	-5%	-1%
C/C(=N/Nc1ccc([N+](=O)[O-])cc1)c1c[nH]c2ccccc12	6%	-12%	-29%	2.5µM*
C=CC[C@@H]1/C=C(\C)C[C@H](C)C[C@H](OC)[C@H]2O[C@@](O)(C(=O)C(=O)N3CCCC[C@H]3C(=O)O[C@H](/C(C)=C/[C@@H]3CC[C@@H](O)[C@H](OC)C3)[C@H](C)[C@@H](O)CC1=O)[C@H](C)C[C@@H]2OC	-5%	.	.	.
COc1cccc(C2CCCN2Cc2nc(CCC(C)C)no2)c1 (centres undefined)	4%	15%	-19%	?
CCOC(=O)c1c(NC(=O)COc2ccc(Br)cc2)sc(C(C)=O)c1C	.	0%	i	9%
CC(C(=O)O)c1ccc2c(c1)CC(=O)c1ccccc1S2 (centres undefined)	2%	.	.	.
Cc1cc(=O)c2cc(C(=O)Nc3ccc(C)c(C)c3)ccc2[nH]1	.	1%	-3%	6%
CC1CCCCN1CCCNC(=O)c1ccc2c(c1)NC(=O)CN2C (centres undefined)	9%	7%	-20%	14%
CCCCCCN1C[C@@H](n2cc(COC(=O)c3ccccc3)nn2)[C@H](O)C[C@@H]1c1ccc(OC)cc1	-3%	-23%	-28%	14µM*
CCCCCCCn1c(=N)n(CC(O)c2ccco2)c2ccccc21 (centres undefined)	4%	?	-20%	11µM*
O=C1NN=C(c2ccc(Cl)cc2)CC1c1cccc(Cl)c1 (centres undefined)	7%	1%	-2%	?
